From PubChem
A1 inh = inhibitors of the anti-apoptotic protein A1, read as caspase activation; MEF A1-2A-BIM cells, Caspase-Glo 3/7 luminescence, 3 h; percent of clofoctol response, vehicle zero; caspase activation, % (test concentration not listed); 330,000 tested, 0.066% active; AID 2462;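 active means over half of replicate activation scores above 10%, or exactly half above 10 with the replicate mean above 10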
NTR1 agonist = activates human neurotensin receptor 1; NTR1-U2OS beta-arrestin-GFP spot imaging, agonist mode; activation, % at 20 µM; AID 493036; P30989; 330,000 tested, 0.17% active;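 active means activation at or above 40% of the spot to cytoplasm intensity ratio, with at least 20 cells analyzed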;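 further: 0% = DMSO without peptide and 100% = 100 nM NTR1 peptide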
GRK2 inh = blocks RNA aptamer binding to human GRK2 | P25098 | bead flow cytometry, FAM-aptamer displacement from GRK2 | inhibition of aptamer binding, % at 10 µM | 330,000 tested, 0.59% active | AID 488847;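 active means inhibition of aptamer binding above 40%, roughly 3 SD of noise, on plates passing a quality check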;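 further: median bead fluorescence of bound FAM aptamer so fluorescent compounds give negative values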
B2AR ag = agonists of human beta-2 adrenergic receptor inducing internalization | P07550 | response, % (no concentration beside the values) | Am2.2-beta2AR cells, FAP receptor internalization, flow cytometry | 340,000 tested, 0.43% active;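 active means response above a set limit, near 3 SD of response in nonfluorescent compounds, cut at about 42% in these data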
Target sequence (P07550 whole entry, looked up): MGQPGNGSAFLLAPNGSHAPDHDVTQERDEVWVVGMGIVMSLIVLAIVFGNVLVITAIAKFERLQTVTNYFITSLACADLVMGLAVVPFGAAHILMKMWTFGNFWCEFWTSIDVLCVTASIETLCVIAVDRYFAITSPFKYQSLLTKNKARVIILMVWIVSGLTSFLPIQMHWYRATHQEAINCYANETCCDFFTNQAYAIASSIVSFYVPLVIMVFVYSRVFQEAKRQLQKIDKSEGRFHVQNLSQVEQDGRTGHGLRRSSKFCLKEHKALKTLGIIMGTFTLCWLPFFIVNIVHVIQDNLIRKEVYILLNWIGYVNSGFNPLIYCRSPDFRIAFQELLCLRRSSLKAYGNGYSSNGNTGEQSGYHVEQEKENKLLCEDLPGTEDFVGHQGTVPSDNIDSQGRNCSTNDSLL
VLA-4 inh = inhibition in a human VLA-4 binding assay. P13612. VLA-4 expressing cells, ligand binding flow cytometry. inhibition, % (about 7 µM as worked out from the volumes in the protocol). 330,000 tested, 0.2% active. AID 2557; in the data active means inhibition above about 50%
GRK2 CP1 = confirmation of human GRK2 inhibitors displacing RNA aptamer | bead-bound GRK2, FAM-aptamer displacement, flow cytometry | shares compounds with GRK2 inh | 2,000 tested, 4% active | aptamer displacement, % at 10 µM;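 active means aptamer displacement above 40%, near three times the noise of non-fluorescent compounds, on plates passing quality checks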;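 further: negative values mostly reflect intrinsic compound fluorescence rather than true enhancement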
Aptamer quench = fluorescent aptamer quenching in GRK2 counter-screen dose response; fluorescence change (kMESF span), kMESF (no concentration beside the values); 110 tested, under 10 active; shares compounds with GRK2 inh; AID 504521; Fluorescent RNA aptamer beads, flow cytometry; stronger effect = higher value;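 active means compounds whose bead fluorescence drops by more than 37 kMESF across the dose range, marking them as dye quenchers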
FAM quench CP1 = quenches fluorescent RNA aptamer, GRK2 hit artifact. fluorescence response (% of DMSO), % at 10 µM. Carboxyfluorescein RNA aptamer on beads, flow cytometry quenching; stronger effect = lower value. shares compounds with GRK2 inh. 2,000 tested, under 10 active. AID 504580;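 active means compounds that quench the bead-bound fluorescent RNA probe, cutting fluorescence to under half of the solvent control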;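 further: counterscreen run without GRK2 so only probe quenching by compound is measured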
GRK2 CP2 = human GRK2 inhibition confirmation, cherry pick 2; shares compounds with GRK2 inh; bead-bound GRK2, FAM-aptamer displacement, flow cytometry; inhibition of aptamer binding, % at 10 µM; 360 tested, under 10 active;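 active means inhibition of aptamer binding above 40%, about triple the noise seen with nonglowing compounds, on plates passing quality control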;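 further: negative values mostly come from compounds that fluoresce themselves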
FAM quench CP2 = counter-screen for GRK2 binding hits: quenchers of fluorescent RNA aptamer; shares compounds with GRK2 inh; carboxyfluorescein RNA aptamer beads, flow cytometry quenching; stronger effect = lower value; fluorescence response vs DMSO, % at 10 µM; 360 tested, under 10 active; AID 588494;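 active means response vs DMSO under 50%, meaning signal dropped by over half, treated as fluorescence quencher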;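 further: labelled aptamer on streptavidin beads without GRK2 as a quench counter-screen; 100% = bead fluorescence of DMSO wells and lower means quenching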
FAM quench PS1 = counter-screen for GRK2 aptamer binding inhibitors: aptamer fluorescence quenching; shares compounds with GRK2 inh; Bead-bound FAM RNA aptamer fluorescence quenching, flow cytometry; stronger effect = lower value; fluorescence ratio to DMSO, % at 11.1 µM; 35 tested, under 10 active;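 active means compounds that dim the fluorescent label, raw bead signal shifting by over 33 units between lowest and highest dose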
Numbers without * were called inactive; nt = not tested or not shown. An excerpt weighted towards active compounds, which were near 1.3% of everything screened.

SMILES	A1 inh	NTR1 agonist	GRK2 inh	B2AR ag	VLA-4 inh	GRK2 CP1	FAM quench CP1	others
O=C(CSc1ncccn1)Nc1ccc(Cl)c(S(=O)(=O)N2CCOCC2)c1	0	2	0	-1	-7	nt	nt
COC(=O)[C@@H]1C(c2c(OC)cc(OC)cc2OC)=NO[C@H]1C(=O)OC	0	1	0	8	-1	nt	nt	GRK2 CP2=-2;FAM quench CP2=99
CN(C(=O)COC(=O)c1cccc(F)c1)c1ccccc1	0	-1	0	3	30	nt	nt
O=C(O)CCn1cc(-c2ccc(F)cc2)nc1-c1ccncc1	-1	0	40	2	33	1	98
COc1ccccc1CNC(=O)C(=O)NCC1OCCN1S(=O)(=O)c1ccc2c(c1)OCCO2 (stereo unspecified)	0	-2	41*	-1	4	-2	100
S=C(Nc1ccccc1)N1CCN(c2ccc(N3CCOCC3)nn2)CC1	0	1	0	0	-7	-1	90
N#CC1(N2CCN(C(=O)c3ccccc3)CC2)CCCCC1	0	0	2	-9	13	nt	nt
O=C(NCC1CCN(Cc2cccc(Cl)c2)CC1)C1CCCN(c2ncnc3c2nc2n3CCCCC2)C1 (stereo unspecified)	-1	3	0	7	-10	-6	100
CCn1nc(NC(=O)C(C)(C)C)c2cc3cccc(C)c3nc21	0	5	50*	5	-9	2	102
COC(=O)c1ccc(NC(=O)CN2CCN(CC#N)CC2)cc1	0	0	0	-3	1	nt	nt
COC(=O)c1c(C)[nH]c(C(=O)C(C)OC(=O)c2cc(C)oc2C)c1C (stereo unspecified)	0	-1	0	-4	2	nt	nt
COc1ccc(N(C(=O)c2csnn2)C(C(=O)NC2CCCC2)c2ccccc2)cc1 (stereo unspecified)	0	-1	2	0	4	nt	nt
CCN(CC)CCn1c(OC)cc(=O)[nH]c1=O	1	0	69*	3	4	-5	101
COc1cc(C=CC(=O)OCC=Cc2ccc3c(c2)OCO3)cc(OC)c1OC	nt	nt	nt	1	nt	nt	nt
CCOC(=O)C1CCCN(CCC(C)c2ccccc2)C1 (stereo unspecified)	0	0	78*	5	7	2	102
C=C(C)C(=O)Nc1cccc(C2=NOC3(C2)C[C@@H](C(N)=O)N(C(=O)/C=C/C=C/C)C3)c1 (stereo partly specified)	-2	0	92*	5	-3	83*	100	Aptamer quench=10
C#CCOCCOCCOCCNc1nc(N2CCN(C(=O)CCCCCCCCCCNC(=O)[C@H]([C@@H](C)CC)n3cc(CCCCCN)nn3)CC2)nc(N2CCN(C(=O)CCCCCCCCCCNC(=O)[C@H]([C@@H](C)CC)n3cc(CCCCN=C(N)N)nn3)CC2)n1	1	4	0	-507	-22	nt	nt
N#C/C(=C\c1ccc(O)c(O)c1)C(=O)N1CCCC1	1	0	0	7	41	nt	nt
COc1ccc(-c2cn[nH]c2-c2ccc(OCc3ccccc3)cc2O)cc1	1	30	2	15	1	nt	nt
Cc1ccc(S(C)(=O)=O)cc1C(=O)NC(C)C1CC2CCC1C2 (stereo unspecified)	2	1	1	-8	-7	nt	nt
COc1ccc(N=Cc2nc(-c3ccccc3)oc2OC(C)=O)cc1	1	3	73*	7	13	1	97
O=C(O)c1ccc(-n2cccc2/C=C2/SC(=O)N(CC(=O)N3CCCC3)C2=O)cc1	1	0	82*	-6	22	63*	133	Aptamer quench=16
O=C(O)c1ccc(-n2cccc2/C=C2/NC(=O)N(c3ccccc3)C2=O)cc1	-1	-1	73*	-3	-19	36	94
CCOC(=O)C1=CN(CC2CCCCC2)CCC1=O	nt	nt	nt	2	nt	nt	nt
Cc1ccccc1NC(=O)CCS(=O)(=O)c1ccc(Br)s1	1	0	67*	-3	12	38	100	Aptamer quench=12;FAM quench PS1=95
SMILES	A1 inh	NTR1 agonist	GRK2 inh	B2AR ag	VLA-4 inh	GRK2 CP1	FAM quench CP1	others
O=C(Nc1ccc(OC(F)F)cc1)c1cc(S(=O)(=O)N2CCOCC2)ccc1N1CCCC1	nt	nt	nt	1	nt	nt	nt
C=CCNC(=S)NNC(=O)C(CCCC)CC(O)COCC(C)C (stereo unspecified)	0	0	45*	4	2	4	101
O=C(C(=O)N1CCOCC1)c1cn(CC(=O)N2CCCCC2)c2ccccc12	1	-1	0	1	4	nt	nt
Cc1ccc(/C=C2/N=C(c3ccccc3)NNC2=O)cc1	0	-1	93*	2	-1	-2	98
CCc1ccc(NC(=O)c2ccc3c(=O)n4c(nc3c2)CCCCC4)cc1	0	10	1	4	1	nt	nt
CC1Sc2ccc(S(=O)(=O)CCC(=O)N3CCc4ccccc43)cc2NC1=O (stereo unspecified)	-1	0	0	2	13	nt	nt	GRK2 CP2=-28;FAM quench CP2=99
CCCCNC(=O)CNC(=O)c1nn(-c2ccc(OC)cc2)c(=O)c2ccccc12	1	0	26	2	-3	2	94
Cc1ccccc1NC(=O)Cc1nc(COC(=O)c2ncc(Cl)c(Cl)c2Cl)cs1	nt	nt	nt	9	nt	nt	nt
CCN(CC)CCNC(=O)c1ccc(CS(=O)(=O)c2ccccc2C)o1	2	-2	0	-5	24	nt	nt
CCOc1cc(N2CCOCC2)c(OCC)cc1NC(=O)c1cc(S(=O)(=O)N2CCOCC2)ccc1F	0	2	5	-1	-2	-2	96
CN(C)/C=C1/N=C(c2ccccc2)OC1=O	0	-1	0	-3	5	nt	nt
COC(=O)C(Cc1c[nH]c2ccccc12)NC(=O)c1cccc(S(=O)(=O)N2CCCCC2)c1 (stereo unspecified)	-1	4	4	21	31	nt	nt
